# Assay outcomes deposited in PubChem BioAssay by National Center for Advancing Translational Sciences (NCATS).
# An excerpt weighted towards active compounds, which were near 6.6% of everything screened.
# RGS4 inhibitor – human RGS4 inhibition. 390,000 compounds, 0.039% hits. Transcreener GDP fluorescence polarization, RGS4-accelerated GTP hydrolysis. AID 504845. Potency, µM (top dose mostly 114 µM), inactives show top-dose activity change, negative = inhibition, actives largely listed as inhibitors; also: % is scaled to controls: 0 for no effect and ±100 for the full control effect; nearly all actives have a fitted effect of over 75% in size
# Target sequence (P49798 whole entry, looked up): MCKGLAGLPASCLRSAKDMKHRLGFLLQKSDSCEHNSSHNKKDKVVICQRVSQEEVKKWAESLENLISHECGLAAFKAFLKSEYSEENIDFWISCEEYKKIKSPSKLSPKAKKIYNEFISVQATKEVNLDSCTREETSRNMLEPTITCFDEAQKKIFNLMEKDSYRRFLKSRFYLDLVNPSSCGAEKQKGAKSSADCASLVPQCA
#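 MLSMR compounds (23 nl, pin-transferred) preincubated 10 min at room temperature with a 500nM (2x) first reagent, then RGS4 at 900nM (2x) plus Transcreener GDP mix added; fluorescence polarization (620/688 nm) read before and after 90 min at 30 °C.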
# KB-3-1 tox – kills parental KB-3-1 adenocarcinoma cells; KB-3-1 viability, CellTiter-Glo ATP luminescence, 72 h; Potency, µM (top dose mostly 46.1 µM), usual class: cytotoxic; 400,000 compounds, 1.4% hits; AID 1347075; also: % is scaled to controls: 0 for no effect and ±100 for the full control effect; nearly all actives have a fitted effect of over 60% in size
#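 KB-3-1 parental drug-naive adenocarcinoma cells in DMEM/10% FBS, incubated 72 h at 37 C with pin-transferred compounds across a concentration series. Viability by CellTiter-Glo luminescence; concentration-response curves fitted after normalization.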
# SW480 rereplic – induces DNA re-replication in SW480 colon adenocarcinoma cells | SW480 DNA re-replication, Hoechst DNA content imaging, 48 h | Potency, µM (series often up to 46.1 µM), for inactives: top-dose re-replication activation, actives largely listed as activators | 340,000 compounds, 1.8% hits | AID 624297; also: % of control where 0% means no effect; nearly all actives have a fitted effect of over 55% in size
#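 Quantitative HTS format with DMSO vehicle controls; 48 hr drug incubation at 37 C, then 40 min Hoechst staining and scanning imager measurement at 405 nm excitation.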
# TSG101-PTAP inh – blocks PTAP/TSG101 interaction to inhibit HIV-1 budding. Fluorescence polarization, FITC-PTAP peptide / Tsg101 binding. Potency, µM (top dose mostly 115 µM), without a hit: top-dose activity change, negative = inhibition, actives largely listed as inhibitors. 340,000 tested, under 10 active. AID 493005; active = well fitted inhibition curve with a large enough effect in the main read-out, with a control signal flat, not every such curve was filed as active; inconclusive = small, poorly fitted or top-dose-only effect, or effect the other way, or a change in a side signal; inactive = no such curve, though single readings can be large or run the other way; also: % of control where 0% means no effect
# Target sequence (Q99816 whole entry, looked up): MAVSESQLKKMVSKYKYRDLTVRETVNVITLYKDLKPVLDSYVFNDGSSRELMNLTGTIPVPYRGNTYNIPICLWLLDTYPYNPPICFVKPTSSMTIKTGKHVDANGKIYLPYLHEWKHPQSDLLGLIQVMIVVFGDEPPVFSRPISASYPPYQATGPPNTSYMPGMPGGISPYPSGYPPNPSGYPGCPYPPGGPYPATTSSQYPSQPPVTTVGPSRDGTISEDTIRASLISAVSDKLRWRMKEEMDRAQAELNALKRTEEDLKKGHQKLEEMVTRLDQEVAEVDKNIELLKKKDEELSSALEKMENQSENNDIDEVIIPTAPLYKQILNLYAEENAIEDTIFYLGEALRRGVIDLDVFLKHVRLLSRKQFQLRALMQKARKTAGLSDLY
#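 Fluorescence anisotropy tracks displacement of a FITC-tagged PTAP peptide (50 nM) from the Tsg101 binding domain (10 uM), following a 20 min room-temperature incubation at pH 7.5.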
# KB-V1 MDR tox – KB-V1 MDR subline cytotoxicity; AID 1347076; KB-V1 MDR cells viability, CellTiter-Glo, 72 h; Potency, µM (top dose mostly 46.1 µM), actives largely listed as cytotoxic; 400,000 compounds, 3.4% hits; also: % is scaled to controls: 0 for no effect and ±100 for the full control effect; nearly all actives have a fitted effect of over 60% in size
#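 Cytotoxicity via CellTiter-Glo luminescence after 72 h compound exposure at 37 degrees C. Cells: drug-selected KB-V1 line, DMEM phenol-red free plus 10% FBS. Compounds tested at multiple concentrations; normalized data fitted to concentration-effect curves.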
# MCF10A rereplic – induces DNA re-replication in MCF 10a normal breast cells; MCF 10A DNA re-replication, Hoechst nuclear intensity, 48 h; Potency, µM (doses to about 46.1 µM), without a hit: at the top dose activity, positive = re-replication, usual class: activators; 350,000 compounds, 2.9% hits; also: % of control where 0% means no effect; nearly all actives have a fitted effect of over 50% in size
# Starred values were filed as active, the others as inactive; i = inactive; ? = inconclusive; · = not tested or not shown; [ ] = remark or other dose. Unless noted, calls follow the shape of the dose curve; as a rule, active = well fitted curve in the direction sought with a large enough effect; inconclusive = small, poorly fitted or top-dose-only effect, or another doubt; inactive = no such curve, though single readings can be large; an effect the other way counts as inactive or inconclusive. Potency is read from the fitted curve at half-maximal effect.
SMILES,RGS4 inhibitor,KB-3-1 tox,SW480 rereplic,TSG101-PTAP inh,KB-V1 MDR tox,MCF10A rereplic
CCOC(=O)c1cnc2ccc(C(=O)OC)cc2c1Nc1ccccc1CC,8%,i,·,·,?,·
Cc1cc(-c2nnc3n2CCCCC3)c(C)n1-c1ccccc1,-15%,?,-2%,2%,21µM*,27%
Cc1ccccc1NC(=O)/C=C1\SC(=O)NC1=O,-15%,i,?,-8%,?,23µM*
COc1ccc(OCC(=O)OC(C)CN2CCCCC2)cc1 (stereo unspecified),6%,i,-92%,-5%,i,1%
CNc1cc(CSc2ccc(Cl)cc2)nc(C)n1,3%,i,5.2µM*,-7%,i,-17%
Cc1nn(CC(=O)Nc2ccc3c(c2)OCO3)c(C)c1Cl,-19%,i,0%,5%,i,0%
N#Cc1c(NC(=O)COC(=O)C2CC3C=CC2C3)oc(-c2ccccc2)c1-c1ccccc1 (stereo unspecified),1%[11.4 µM],i,-40%,-5%,i,18µM*
CCc1ccccc1N1C(=O)CN(Cc2cc(OC)c(OC)c(OC)c2)C1=S,-21%[56.9 µM],i,20%,-7%,i,10%
CCN(CC(=O)Nc1cccc(OC)c1)c1ncnc2sc(C)c(C)c12,4%,?,-140%,-7%,2.3µM*,-57%
COc1ccccc1C(=O)Nc1cccc(C(=O)OCc2cc(=O)n3cc(C)sc3n2)c1,-6%,·,·,·,·,·
CCOP(=O)(OCC)c1nc(-c2ccc(Cl)cc2Cl)oc1N1CCCCC1,-10%,i,7%,-1%,?,16µM*
CC(=O)c1ccccc1NS(=O)(=O)c1cc2c(cc1C)NC(=O)CO2,3%,i,·,·,i,·
O=C(Nc1ccc(Nc2ccccc2)cc1)c1c(F)c(F)c(F)c(F)c1F,-8%,i,23%,0%,?,13%
CCc1ccc(OCC(=O)Nc2ccc(Cl)c(-c3nc4ncccc4o3)c2)cc1,-38%,i,·,·,i,·
CN(C)c1ccc(C=Nc2cnc3ccccc3c2)cc1,·,i,·,·,i,·
COc1ccc(C(=O)N=c2sc3c(C)ccc(OC)c3n2C)cc1,-9%,9.2µM*,11%,1%,5.8µM*,8%
Cc1noc(/C=C/c2ccco2)c1S(=O)(=O)N1CCC(C(=O)N2CCc3ccccc3C2)CC1,-47%,?,?,2%,i,18µM*
COc1ccc(CCNC(=O)C(=O)NCc2ccc(C)cc2)cc1OC,3%,i,-2%,-2%,21µM*,2%
O=C(Nc1nc2c(s1)CCCC2)c1ccc(Br)s1,8%,16µM*,?,-10%,5.2µM*,0%
c1csc(-c2nnc(Cc3cccc4ccccc34)o2)c1,14%,i,-2%,-3%,15µM*,13%
CCN(Cc1cc2cc(C)ccc2[nH]c1=O)C(=O)c1cccc(OC)c1,22%,i,6%,-4%,9.2µM*,11%
CN1C(=S)SC(N(O)C(=O)Nc2ccc(Cl)c(Cl)c2)C1(C)C (stereo unspecified),4%,?,0%,-8%,18µM*,?
CCc1ccccc1NC(=O)C1CCCN(c2nnc(-n3c(C)ccc3C)s2)C1 (stereo unspecified),6%,·,·,·,·,·
O=C(CSc1nccn1Cc1ccccc1)Nc1ccc2c(c1)OCO2,-17%,·,·,·,·,·
COc1ccc(CCN(Cc2ccccn2)C(=S)Nc2ccc(C)cc2)cc1OC,-3%,?,-1%,0%,23µM*,10%
SMILES,RGS4 inhibitor,KB-3-1 tox,SW480 rereplic,TSG101-PTAP inh,KB-V1 MDR tox,MCF10A rereplic
CC(=O)C[n+]1cccc2cc(Cl)ccc21,·,i,·,·,i,·
CCOc1ccccc1CNS(=O)(=O)c1ccc(-c2coc(C)n2)cc1,-6%,i,·,·,i,·
Cn1c(=O)n(-c2ccc(F)c(Cl)c2)c(=O)c2sc3ccccc3c21,8%,i,·,·,i,·
CN1CCN(c2ccc(Nc3ccnc4cc(Cl)ccc34)cc2)CC1,9%,?,?,-1%,?,-4%
CCn1nc([N+](=O)[O-])c(C(C#N)c2nc3ccccc3n2C)c(Cl)c1=O (stereo unspecified),-41%,i,-2%,-14%,i,?
COc1ccc(-n2c(C)cc(C(=O)CCl)c2C)cc1,-28%,6.5µM*,2.6µM*,-3%,?,6.5µM*
Cc1cccc(-c2noc(-c3cc(C(C)C)[nH]n3)n2)c1,-28%,·,·,·,·,·
COc1ccc(NC(=S)N(CCN(C)C)C(C)c2ccco2)cc1Cl (stereo unspecified),-27%,i,-15%,-4%,23µM*,29%
O=C(Cn1nc(CNc2ccc(Br)cc2)[n+]2c1CCCCC2)c1ccc([N+](=O)[O-])cc1,6%,13µM*,-7%,0%,i,7%
O=C(N/N=C/c1ccccc1)c1n[nH]c2c1CCCC2,-19%,?,?,-3%,?,?
Cc1c(Cc2ccc3c(c2)OCO3)sc(NC(=O)c2cccc3ccccc23)c1C(N)=O,?,?,?,-1%,i,?
CC(=O)Nc1cccc(NC(=O)CSc2cn(CC(=O)N3CCCCCC3)c3ccccc23)c1,-12%,·,·,·,·,·
CCN1CCN(S(=O)(=O)c2ccc(Cl)c(C(=O)NCCc3ccccc3)c2)CC1,-1%,i,15µM*,-3%,i,5%
NC(=O)C1CCN(CC(=O)Nc2ccccc2Sc2ccccc2)CC1,-26%,i,-79%,0%,21µM*,?
O=C(Cc1ccccc1)N/N=C/c1cc(Br)cc(Br)c1O,7%,?,4.1µM*,-5%,i,7.3µM*
